# Shown are actives, neighbours in structure and some others; about 10% of the full set was active somewhere.
# HPGD block – qHTS Assay for Inhibitors of HPGD (15-Hydroxyprostaglandin Dehydrogenase); 150,000 tested, 4.3% active; AID 894, 2007; Potency, µM, most hits filed as inhibitors; purified HPGD, NADH fluorescence kinetic, PGE2 substrate; 15-hydroxyprostaglandin dehydrogenase [NAD(+)] (Homo sapiens), P15428
# Target sequence (P15428 whole entry, looked up): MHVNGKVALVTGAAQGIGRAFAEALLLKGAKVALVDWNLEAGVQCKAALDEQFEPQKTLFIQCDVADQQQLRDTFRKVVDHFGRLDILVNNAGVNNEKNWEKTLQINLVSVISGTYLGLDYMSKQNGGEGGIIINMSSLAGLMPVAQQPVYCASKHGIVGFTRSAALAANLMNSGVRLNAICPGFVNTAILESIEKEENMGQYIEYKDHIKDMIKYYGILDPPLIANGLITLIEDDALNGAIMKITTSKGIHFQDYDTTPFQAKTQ
#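 20 nM HPGD preincubated 15 min at room temperature with compound in 50 mM Tris-HCl pH 8, 0.01% Tween 20. Started with 1 mM NAD+ and 30 uM prostaglandin E2; NADH fluorescence (360/450 nm) read 5 times over 30-s intervals, last minus first.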
# PNC assembly inh – High Content Assay for Compounds that inhibit the Assembly of the Perinucleolar Compartment; AID 2417, 2010; 140,000 tested, 3.1% active; PC3M PTB-GFP, PNC prevalence imaging, 16 h; hits give low values; activity change (PNC), negative = inhibition, % at 10 µM;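 active means readout at or below -70, meaning at least 70% loss of cells showing the perinucleolar compartment, a nuclear body marking cancer cells; inconclusive means readout between -30 and a set limit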
#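 PC3M cells stably expressing PTB-GFP, 750–1000 cells/well, treated 16 h at 37 °C with compound (23 nl of library stock), in duplicate. After paraformaldehyde fixation and Hoechst stain, imaged at 20x; PNC prevalence scored by image analysis.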
# ALOX12 inhib – qHTS Assay for Inhibitors of 12-hLO (12-human lipoxygenase); AID 1452, 2008; 150,000 tested, 0.12% active; purified 12-hLO, xylenol orange hydroperoxide absorbance; Polyunsaturated fatty acid lipoxygenase ALOX12 (Homo sapiens), P18054; Potency, µM (doses to about 57.1 µM), actives largely listed as inhibitors; active means well fitted inhibition curve with a large enough effect; inconclusive means small, poorly fitted or top-dose-only effect; further: nearly all actives have a fitted effect of over 55% in size
#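 150 nM 12hLO, 25 mM Hepes pH 7.0 + 0.01% Triton X-100; cpd preinc 15 min RT; 40 uM arachidonic acid, 30 min RT; Fe-XO 30 min; A573/A405 ratio as read-out.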
# ALDH1A1 block – qHTS Assay for Inhibitors of Aldehyde Dehydrogenase 1 (ALDH1A1); AID 1030, 2008; Potency, µM (top dose mostly 75.3 µM), most hits filed as inhibitors; Aldehyde dehydrogenase 1A1 (Homo sapiens), P00352; 220,000 tested, 7.3% active; Purified ALDH1A1, NADH fluorescence, propionaldehyde substrate
# Lamin A splicing – qHTS Assay for Modulators of Lamin A Splicing; HeLa LMNA splicing GFP/RFP minigene ratio, 48 h; Potency, µM (top dose mostly 46.1 µM), most hits filed as inhibitors; 200,000 tested, 0.01% active; AID 1487, 2009; active means well fitted inhibition curve with a large enough effect in the signal ratio, with a control signal flat, not every such curve was filed as active; inconclusive means small, poorly fitted or top-dose-only effect, or effect the other way, or a change in a side signal; the % refers to the signal ratio
#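 S3 HeLa stable clones carrying a lamin A-EGFP splicing minigene plus DsRed2 were seeded at 600 cells/well in Opti-MEM with 2% FBS, pin-dosed and incubated 48 h at 37°C. Acumen cytometry (488 nm) gave the GFP/RFP total-intensity ratio.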
# Numbers stand for hits; - = inactive; ? = inconclusive; . = no result shown; [ ] = remark or other dose. Unless noted, the call rests on the fitted dose curve; in most records, active means well fitted inhibition curve with a large enough effect (not every such curve was filed as active); inconclusive means small, poorly fitted or top-dose-only effect, or another doubt; inactive means no such curve, though single readings can be large or run the other way.
SMILES,HPGD block,PNC assembly inh,ALOX12 inhib,ALDH1A1 block,Lamin A splicing
O=C(NNc1ccc(Cl)cc1)C1CCC1,.,.,.,-,?
COC(=O)Cn1c(CN2CCc3ccccc3C2)nc2c1c(=O)n(C)c(=O)n2C,-,?,-,-,-
Cc1ccc(OCC(=O)N2CC3(C)CC2CC(C)(C)C3)cc1 (centres undefined),-,-100.0,-,-,-
CSC1=NC(C)(C)C=C(/C=C/c2ccc(Cl)cc2)N1,.,.,.,20µM,?
COc1ccc(C)cc1-n1nnnc1SCC(=O)N1CCC(C(=O)Nc2nccs2)CC1,-,?,-,7.9µM,?
CCOC(=O)c1sc(NC(=O)c2cc(-c3ccccc3)nc3ccccc23)c(C#N)c1C,16µM,-,-,3.2µM,-
Cc1cc(C)n2c(SCC(=O)Nc3cc(C)on3)nnc2n1,?,-100.0,-,?,-
CCOc1ccc(-n2c(C)cc(/C=C3/C(=N)N4C(=NC3=O)SN=C4S(C)(=O)=O)c2C)cc1,.,.,.,17.8µM,.
COc1ccccc1NC(=O)C1=C(C)Nc2nnnn2C1c1cccc(C)c1 (centres undefined),?,-,-,14.1µM,-
C=NCc1cc2c(OC[C@@H](O)CNC(C)(C)C)cccc2[nH]1,.,.,.,-,.
O=S(=O)(NCc1cn2ccsc2n1)c1cccs1,-,-,-,-,-
CCCc1nc2oc3c(NCCOCCO)ncnc3c2c2c1COC(C)(C)C2,?,-111.2,-,?,-
COc1ccc(S(=O)(=O)N[C@H](C(=O)N2CC[C@@]3(O)CCCC[C@H]3C2)c2ccccc2)cc1,-,-,-,13µM,-
COc1cccc(-c2cc(=O)c3ccccc3o2)c1N,13µM,.,-,?,-
COc1ccc2nc(NCN3C(=O)c4ccccc4C3=O)sc2c1,-,.,-[11.4 µM],-[13.5 µM],.
COc1ccc(C2Nc3ccccc3C(=O)N2Cc2ccco2)cc1COc1ccc(F)cc1 (centres undefined),?,-,-,2.5µM,?
CN1CCN(c2ncc3c(n2)CCN(Cc2cc(Br)cs2)C3)CC1,.,.,.,.,-
COc1ccc2[nH]c(=O)c(CN(Cc3nnnn3Cc3ccc(F)cc3)CC3CCCO3)cc2c1 (centres undefined),-,-,-,?,-
COc1ccc(-n2c(SCC(=O)NNC(=O)c3ccc(C)cc3)nnc2-c2ccncc2)cc1,-,-,-,-,-
CCOc1ccc(OCC)c(NC(=O)CSCC(=O)O)c1,.,-,-,?,-
Cn1cc(-c2cc3n(n2)CCC(=O)N3CCCC(=O)NCc2ccccc2)c2ccccc21,.,.,.,.,-
COC(=O)C/C=C/[C@@H](C)[C@H](NC(=O)OCC(Cl)(Cl)Cl)c1cccc(OC)c1,-,.,.,-,.
O=CN1CCc2c([nH]c3ccccc23)C1c1cccc2cccnc12 (centres undefined),-,.,.,-,.
COc1ccc(C(=O)N2CCN(Cc3cn[nH]c3-c3ccc(OC)cc3F)CC2)cc1,.,.,.,1µM,.
CCC1=C2CC[C@H]3C(=O)N(CC)C(=O)[C@H]3[C@H]2[C@@]2(Cc3ccccc3)C(=O)N(CCOC)C(=O)N2C1=O,-,.,-,-,.
SMILES,HPGD block,PNC assembly inh,ALOX12 inhib,ALDH1A1 block,Lamin A splicing
CCOc1ccc(N2C(=O)CC(NCc3ccc(F)cc3)C2=O)cc1 (centres undefined),-,?,-,?,-
CCCCN1C(=O)N(C)C2C1N(C)C(=O)N2CCCC (centres undefined),-,-100,-,-,-
CCOC(=O)C1CCCN(c2cc(C)nc3cc(-c4ccc(F)cc4)nn23)C1 (centres undefined),-,-90,-,-,-
CC(C)CCn1c(Oc2ccc(Cl)cc2)nc2c1c(=O)n(C)c(=O)n2C,-,-,-,7.9µM,-
CC(C)c1ccc(NC(=O)CSC2=Nc3ccccc3C3=NC(CCC(=O)NCc4cccs4)C(=O)N23)cc1 (centres undefined),.,.,.,.,-
CCOC(=O)C1CCN(Cc2ccc(F)c(F)c2)CC1,-,-101.1,-,?,-
NCCn1oc(=O)[nH]c1=O,.,.,.,-,.
COc1cc2oc(=O)cc(-c3ccc(-c4ccc(CO)cc4)cc3)c2c(OC)c1OC,?,.,-[0.00818 µM],?,.
Cc1cc(NC(=O)CN2C(=O)CCSc3ccccc32)no1,.,.,.,-,-[9.22 µM]
O=C(Cc1ccccc1)Nc1cccc([N+](=O)[O-])c1,.,.,.,-,.
O=C(Cn1cnc2c(nnn2Cc2ccc(F)cc2)c1=O)OCc1ccccc1,?,-,-,?,-
C=CCn1c(CNC(=O)c2ccco2)nnc1SCC(=O)N1c2ccccc2Sc2ccccc21,-,-,-,0.56µM,-
N#CCCN(Cc1cccnc1)C(=S)NC(=O)c1ccc(S(=O)(=O)N2CCCC2)cc1,.,.,.,14µM,-
COc1cc(/C=N/NC(N)=S)ccc1OCC(=O)Nc1ccc(C)cc1,-,-,-,25µM,-

# Source: PubChem
